Test [1] is described as follows: qHTS for Inhibitors of the Functional Ribonucleoprotein Complex (vRNP) of Lassa (LASV) Arenavirus: LASV Primary Screen - GLuc reporter signal (AID 1347082; calls by dose curve; tested in HEK293 reporter line; also: nearly all actives have a fitted effect of over 60% in size; also: potency is read from the fitted curve at half-maximal effect). For orientation: In qHTS, concentration-response curves come from the screen itself.
Test [2] can be described thus: qHTS for Inhibitors of the Functional Ribonucleoprotein Complex (vRNP) of Lymphocytic Choriomeningitis Arenaviruses (LCMV): Viability assay - alamar blue signal for LCMV Primary Screen (AID 1347085; calls by dose curve; tested in HEK293 reporter line; also: nearly all actives have a fitted effect of over 80% in size; also: potency is read from the fitted curve at half-maximal effect).
Test [3] is described as follows: qHTS of pediatric cancer cell lines to identify multiple opportunities for drug repurposing: Primary screen for DAOY cells (AID 1347090; active = well fitted cell-killing curve with a large enough effect; also: nearly all actives have a fitted effect of over 55% in size; also: potency is read from the fitted curve at half-maximal effect). In short, it runs like this: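 Eight- or eleven-point concentration series, 48 h treatment at 37 degrees C in growth media; readout CellTiter-Glo luminescence. Potency and efficacy were taken from the concentration-response curves.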

The target in test [4] is Nucleoprotein (Lymphocytic choriomeningitis virus (strain Armstrong)) (UniProt P09992). Kind of test: qHTS for Inhibitors of the Functional Ribonucleoprotein Complex (vRNP) of Lymphocytic Choriomeningitis Arenaviruses (LCMV): LCMV Primary Screen - GLuc reporter signal (AID 1347086). Also: series mostly up to about 57 µM; nearly all actives have a fitted effect of over 70% in size.
Chain of Nucleoprotein (Lymphocytic choriomeningitis virus (strain Armstrong)) (P09992 whole entry, looked up): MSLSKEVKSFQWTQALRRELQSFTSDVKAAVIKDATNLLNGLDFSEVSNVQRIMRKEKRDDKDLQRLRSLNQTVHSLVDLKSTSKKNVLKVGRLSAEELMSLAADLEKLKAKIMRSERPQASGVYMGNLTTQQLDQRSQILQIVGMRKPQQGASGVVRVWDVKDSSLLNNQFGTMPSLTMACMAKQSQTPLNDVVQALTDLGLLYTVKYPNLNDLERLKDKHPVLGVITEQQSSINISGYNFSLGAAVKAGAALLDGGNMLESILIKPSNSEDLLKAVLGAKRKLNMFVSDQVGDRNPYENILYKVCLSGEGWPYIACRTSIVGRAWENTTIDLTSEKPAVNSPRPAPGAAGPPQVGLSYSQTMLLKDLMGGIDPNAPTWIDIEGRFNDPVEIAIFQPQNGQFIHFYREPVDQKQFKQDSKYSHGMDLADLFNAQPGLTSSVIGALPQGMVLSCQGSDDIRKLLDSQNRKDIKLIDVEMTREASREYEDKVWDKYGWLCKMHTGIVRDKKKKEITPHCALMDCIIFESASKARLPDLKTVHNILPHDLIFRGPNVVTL
The nature of test [5]: qHTS of pediatric cancer cell lines to identify multiple opportunities for drug repurposing: Primary screen for TC32 cells (AID 1347089; active = well fitted cell-killing curve with a large enough effect; also: nearly all actives have a fitted effect of over 60% in size; also: potency is read from the fitted curve at half-maximal effect). In short, it runs like this:
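A viability screen of TC32 cells was run over 48 h, with primary MIPE doses spanning 0.78 nM–46 µM and NPC doses 0.59 nM–46 µM. ATP luminescence (CellTiter-Glo) served as the read-out.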

The nature of test [6]: qHTS for Inhibitors of the Functional Ribonucleoprotein Complex (vRNP) of Lassa (LASV) Arenavirus: Viability assay - alamar blue signal for LASV Primary Screen (AID 1347083; calls by dose curve; tested in HEK293 reporter line; also: nearly all actives have a fitted effect of over 80% in size; also: potency is read from the fitted curve at half-maximal effect).

Results filed as inconclusive are left out. Active and inactive are the calls of the source. Unless noted, calls follow the shape of the full dose curve.

Consider `O=C(Nc1ccncc1)C(=O)c1cn(Cc2ccc(Cl)cc2)c2ccccc12`, for which, in test [1], the Potency result is “inactive”. For the same compound, the Potency in test [2] was 0.0544 µM (active); in test [3], 0.0935 µM (active).

As to `C=C[C@@H]1CN2CCC1C[C@H]2[C@H](O)c1ccnc2ccccc12` (some centres not stated), the Potency entry in test [1], in test [2], in test [4], in test [5] and in test [3] was “inactive” in each case.

With `Cc1cccc(-c2[nH]ncc2-c2ccc3ncccc3n2)n1`, the Potency entry in test [1], in test [2] and in test [4] was “inactive” in each case.

In the case of `C[C@@H]1CC[C@@]2(OC1)O[C@H]1C[C@H]3[C@@H]4CC=C5C[C@@H](O[C@@H]6O[C@H](CO)[C@@H](O[C@@H]7O[C@@H](C)[C@H](O)[C@@H](O)[C@@H]7O)[C@H](O)[C@@H]6O[C@@H]6O[C@@H](C)[C@H](O)[C@@H](O)[C@@H]6O)CC[C@]5(C)[C@@H]4CC[C@]3(C)[C@@H]1[C@H]2C`, the Potency result in test [1], in test [2] and in test [4] was “inactive” throughout. In addition, the figures for the Potency in test [5] and in test [3] were 13.1 µM (active) and 7.43 µM (active), respectively.

Consider `O=C(C1CC1)N1CC[C@@H](Cn2c(-c3ccc(-c4ccc5occc5c4)cc3)nc3cnccc32)C1`, for which the Potency entry in test [1] is “inactive”. In addition, the Potency in test [2] is 10.9 µM (active).

Regarding `CC(C)(N)C(=O)N[C@H](COCc1ccccc1)C(=O)N1CCC2(CC1)CN(S(C)(=O)=O)c1ccccc12`, the Potency result in test [1], in test [2] and in test [4] was “inactive” each time.

Consider `CS(=O)(=O)c1ccc(C(=O)Nc2ccc(Cl)c(-c3ccccn3)c2)c(Cl)c1`, for which the Potency entry in test [1], in test [2] and in test [4] was “inactive” throughout.

For `CC(C)(C)c1cc(C=C(C#N)C#N)cc(Br)c1O`, the Potency result in test [1], in test [6] and in test [5] was “inactive” in each case.

With `CCOc1ccn(-c2ccc(F)cc2)c(=O)c1C(=O)Nc1ccc(Oc2ccnc(N)c2Cl)c(F)c1`, the Potency result in test [1], in test [2] and in test [4] was “inactive” throughout.

As for `COc1cc2nccc(Oc3ccc(NC(=O)Nc4cc(C)on4)c(Cl)c3)c2cc1OC`, the Potency in test [1] is 34.3 µM (active); in test [2], 17.2 µM (active).

As for `COCC(=O)NCC=Cc1ccc2ncnc(Nc3ccc(Oc4ccc(C)nc4)c(C)c3)c2c1`, the Potency in test [1] was 43.2 µM (active). For the same compound, the Potency result in test [2] is “inactive”.

Turning to `Cc1cnc(Nc2ccc(OCCN3CCCC3)cc2)nc1Nc1cccc(S(=O)(=O)NC(C)(C)C)c1`, the Potency entry in test [1], in test [2] and in test [4] was “inactive” in each case.

With `COc1cc2c(Oc3ccc(NC(=O)C4(C(=O)Nc5ccc(F)cc5)CC4)cc3F)ccnc2cc1OCCCN1CCOCC1`, the Potency in test [6] and in test [2] was 21.7 µM (active) each time.

Turning to `CC[C@H](Nc1ncnc2nc[nH]c12)c1nc2cccc(F)c2c(=O)n1-c1ccccc1`, in test [6], the Potency was 24.3 µM (active).

For the compound `Cc1cccc(C=NNc2cc(N3CCOCC3)nc(OCCc3ccccn3)n2)c1`, the Potency in test [6] is 1.93 µM (active); in test [2], 1.37 µM (active).

In the case of `CN1CCC(CNc2ccc3ncc(-c4cccc(OC(F)(F)F)c4)n3n2)CC1`, the Potency in test [6] was 17.2 µM (active).

Regarding `CC[C@@H]1C(=O)N(C)c2cnc(Nc3ccc(C(=O)NC4CCC(N5CCN(CC6CC6)CC5)CC4)cc3OC)nc2N1C(C)C` (some centres not stated), the Potency in test [6] and in test [2] was 0.0968 µM (active) in each case.

As to `CC(C)[C@H](C(=O)Nc1ccc(C(=O)NO)cc1)c1ccccc1`, the Potency in test [6] is 5.44 µM (active); in test [2] it was 6.85 µM (active).

For `CC(C)c1ccc(Cn2ccc3c4c(N)nc(NC5CC5)nc4ccc32)cc1`, the Potency in test [6] and in test [2] was 7.69 µM (active) each time.

For the compound `Cc1ccc(C(=O)N(CCCN)[C@@H](c2nc3cc(Cl)ccc3c(=O)n2Cc2ccccc2)C(C)C)cc1`, the Potency result in test [6] was “inactive”.

For `CN1CCN(CCOc2cc(OC3CCOCC3)c3c(Nc4c(Cl)ccc5c4OCO5)ncnc3c2)CC1`, the Potency result in test [1] and in test [4] was “inactive” each time.

The values above are taken from PubChem BioAssay (NCATS).
